# Myeloid diff MLP: induction of myeloid progenitor differentiation, primary screen, cell-based, flow cytometry, MLPCN library | 360,000 tested, 1% active | ER-HoxA9 myeloid progenitors, lysozyme-GFP differentiation | calls only at 10 µM;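 active = normalized GFP-positive differentiation at or above the plate's own cutoff, the solvent-only control mean plus 3 SD; inconclusive = no clear call, values can overlap the other calls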;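 also: cells exposed to compound for four days before flow analysis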
# RAD54 inh: inhibitors of human RAD54 branch migration, primary screen, biochemical, fluorescence, single point; DNA repair and recombination protein RAD54-like (Homo sapiens), Q92698; RAD54 Holliday junction branch migration, FAM/BHQ fluorescence; inhibition, % at 10.4 µM; 360,000 tested, 0.14% active;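 active = mean normalized replicate activity at least 40 and at least half of replicates scoring 40 or more; inconclusive = only one of the two criteria met; inactive = mean below 40 and under half of replicates reaching 40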;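 also: 0% = median of neutral control wells and 100% = median of positive control wells; inhibitors cause a drop in the FAM fluorescence signal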
# Vif imaging: HIV Vif self-association inhibitors, primary screen, imaging, HEK293T, single point; HEK293T cells, Vif self-association by quenched fluorescence, 24 h; inhibition, % at 7.49 µM; 340,000 tested, 0.35% active; in the data active = inhibition above about 50%, passing the limit was not always enough; inconclusive = no clear call, values can overlap the other calls; inactive = below about 31%
# ABCB6 inh 2: ABCB6 transporter inhibitors, primary screen, K562-ABCB6 cells, flow cytometry, MLPCN library; 360,000 tested, 0.19% active; fluorescence ratio to DMSO, % at 10 µM; K562-ABCB6 porphyrin accumulation, 1 h; active compounds read low;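 active = fluorescence ratio to DMSO below 75%, the collection mean minus 3 SD; inconclusive = too few cells collected in the well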;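 also: signal is porphyrin accumulated inside mitochondria; 100% equals median channel fluorescence of DMSO control wells; lower ratio means ABCB6 inhibition with less porphyrin fluorescence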
# Target sequence (Q9NP58 whole entry, looked up): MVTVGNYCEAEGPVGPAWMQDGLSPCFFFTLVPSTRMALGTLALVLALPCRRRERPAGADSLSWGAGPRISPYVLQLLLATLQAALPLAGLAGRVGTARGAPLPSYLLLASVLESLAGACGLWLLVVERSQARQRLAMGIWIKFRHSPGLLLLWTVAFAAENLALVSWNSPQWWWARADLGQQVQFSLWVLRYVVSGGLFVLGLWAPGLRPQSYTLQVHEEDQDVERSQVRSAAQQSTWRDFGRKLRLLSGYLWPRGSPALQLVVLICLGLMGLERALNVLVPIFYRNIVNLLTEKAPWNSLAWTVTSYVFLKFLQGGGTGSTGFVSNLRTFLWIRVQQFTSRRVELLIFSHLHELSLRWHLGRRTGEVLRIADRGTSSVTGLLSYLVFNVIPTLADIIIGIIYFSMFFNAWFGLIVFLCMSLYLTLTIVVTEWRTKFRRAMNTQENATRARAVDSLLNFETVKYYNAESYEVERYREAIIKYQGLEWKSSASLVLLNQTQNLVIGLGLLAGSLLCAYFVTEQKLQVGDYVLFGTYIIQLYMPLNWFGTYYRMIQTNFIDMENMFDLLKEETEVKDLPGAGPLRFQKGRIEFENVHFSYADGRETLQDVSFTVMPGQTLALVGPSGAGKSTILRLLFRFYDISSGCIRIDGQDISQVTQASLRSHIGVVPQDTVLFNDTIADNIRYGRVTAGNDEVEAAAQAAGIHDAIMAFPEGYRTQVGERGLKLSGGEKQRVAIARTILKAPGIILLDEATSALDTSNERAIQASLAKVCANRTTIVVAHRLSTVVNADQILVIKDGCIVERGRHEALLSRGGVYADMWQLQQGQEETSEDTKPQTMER
# Glyco luc inh: increase of ERlucT glycosylation luciferase signal, primary screen, N-linked glycosylation inhibitor project, D54 ERlucT cells, luminescence, set 2 | D54 ERlucT glycosylation luciferase reporter, 24 h; percent of 100 nM tunicamycin response | reporter increase, % at 12.5 µM | 360,000 tested, 0.23% active;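 active = mean luciferase reporter signal, scaled so untreated is 0 and the glycosylation-blocking control 100, at or above a set limit in every replicate; inconclusive = mean reaches the limit but not every replicate does; inactive = mean below the limit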;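 also: luciferase carries N-glycosylation sites so blocking glycosylation raises the light; 0% = median of neutral control wells and 100% = median of 100 nM tunicamycin wells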
# Numbers without * were called inactive; i = inactive; ? = inconclusive; · = no result shown; + = active, no number. Only some compounds are listed: those with a hit (about 1.6% of all), similar ones and a draw of the others.
SMILES,Myeloid diff MLP,RAD54 inh,Vif imaging,ABCB6 inh 2,Glyco luc inh
COc1ccc(S(=O)(=O)N2c3cc(Cl)ccc3Oc3nc4ccccc4nc32)cc1,?,9,58*,86,2
COc1cccc(NC(=O)CN(C)CC(=O)Nc2ccc(C)c([N+](=O)[O-])c2)c1,+,·,10,102,-6
O=C(CCc1ccccc1)N/N=C/c1cccc(O)c1,i,·,17,98,0
COc1ccc(CN(C)C[C@@H]2OCCCC[C@H](C)Oc3ccc(NS(=O)(=O)c4ccc(OC)cc4)cc3C(=O)N([C@@H](C)CO)C[C@@H]2C)cc1,·,-1,·,·,·
NNC(=O)c1ccc(COc2cccc3cccnc23)cc1,+,11,36,93,1
COc1ccc(-c2ccc3c(c2)[C@H]2[C@H](CCN2C(=O)Cc2cccnc2)[C@@H](CO)N3C)cc1,·,10,·,·,·
CC(C)CCN1C(=O)c2cccc3c(N)ccc(c23)C1=O,+,i,·,137,0
Cc1ccc(-c2nc(CS(=O)CC(=O)NC3CCCC(C)C3C)c(C)o2)cc1 (stereo unspecified),i,-3,-1,91,3
C=CCN(c1ccccc1Cl)S(=O)(=O)c1cccc(C(=O)OCC(=O)N(C)C2CCS(=O)(=O)C2)c1 (stereo unspecified),i,-1,7,69*,0
CCOC(=O)c1c(C)n(C)c2ccc(OCC(O)CN3CCCCCC3)cc12 (stereo unspecified),i,32,·,96,1
Nc1ncnc2c1ncn2[C@@H]1O[C@H](CO)C[C@H]1O,i,10,56*,131,5
CCC1(CC)NC(=O)N(CC(=O)Nc2ccc(OCc3ccccc3)cc2)C1=O,i,-11,55*,104,-1
COc1ccc(-c2ccc3c(c2)[C@@H]2[C@@H](CCN2S(=O)(=O)c2ccccc2C)[C@H](CO)N3)cc1,·,-1,·,·,·
COc1ccc(S(=O)(=O)Nc2ccc3c(c2)C(=O)N([C@@H](C)CO)C[C@H](C)[C@@H](CN(C)S(C)(=O)=O)OCCCC[C@@H](C)O3)cc1,·,-5,·,·,·
CO[C@@H]1CN(C)C(=O)c2cc(NC(=O)Nc3ccccc3)ccc2OC[C@@H](C)N(CC2CC2)C[C@H]1C,·,-9,·,·,·
CCN(CC)c1ccc(C=C2C(=O)OC(c3ccccc3)OC2=O)cc1 (stereo unspecified),i,·,-1,225,1
Cc1sc2nc(CSc3nc4ccccc4c(=O)n3CCCN3CCOCC3)[nH]c(=O)c2c1C,+,-29,·,235,-3
CN1/C(=C\C=C(C#N)C#N)C(C)(C)c2ccccc21,i,-94,119*,105,2
Cc1ccccc1CSc1nnc(-c2ccco2)n1Cc1ccco1,+,·,0,96,-2
CC(=O)N1CCC(=NNC(=O)c2cc3ccccc3cc2O)CC1,i,-5,51*,99,-1
O=C(C[C@H]1C=C[C@@H](NC(=O)c2ccccn2)[C@@H](CO)O1)NCc1cc(F)cc(F)c1,·,3,·,·,·
O=C1c2ccccc2-c2onc3ccc(N4CCCC4)c1c23,+,·,-8,137,12
Cn1c(=O)c2cc(NC(=S)NC3CCCCC3)ccc2n1C/C=C/c1ccccc1,i,3,3,98,-2
COc1ccc2nc(C)cc(SCC(=O)NNC(=O)COc3cccc4ccccc34)c2c1,i,·,4,84,1
CCCC#Cc1cnc2c(c1)C(=O)N([C@@H](C)CO)C[C@H](C)[C@H](CN(C)Cc1ccc3c(c1)OCO3)O2,·,0,·,·,·
SMILES,Myeloid diff MLP,RAD54 inh,Vif imaging,ABCB6 inh 2,Glyco luc inh
C[C@H]1CN([C@@H](C)CO)C(=O)c2cc(NC(=O)CCCN(C)C)ccc2O[C@@H]1CN(C)C(=O)NC1CCCCC1,·,-10,·,·,·
CCN1C(=O)c2cccc3c(S(=O)(=O)Nc4ccccn4)ccc1c23,i,5,31,77,50*
CCc1ccc(N=Nc2ccc(O)c3[nH]cnc23)cc1,+,7,5,430,8
Cn1cnc([N+](=O)[O-])c1Sc1nc2ccccc2[nH]1,i,-3,5,95,29*
CC(=O)c1c(C)[nH]c(C(=O)Nc2cc(S(=O)(=O)N3CCCCC3)ccc2C)c1C,i,5,-6,105,9
Cc1nn(Cc2c(Cl)cccc2Cl)c(C)c1NC(=O)c1cnn2c(C(F)F)cc(-c3ccccc3)nc12,i,-3,104*,94,1
CCSc1nnc(-c2sc3nnc(-c4ccccc4)c(-c4ccccc4)c3c2N)o1,+,-11,-4,582,-5
COc1ccc(/C=C/C(=O)c2ccc(Cl)s2)cc1O,i,5,8,98,28*
Cc1cccc(NC(=O)CNC(=O)CSc2ncccn2)c1C,i,1,29,98,-1
COc1ccccc1/C=C1/C(=O)N(c2ccccc2)N=C1C,i,-3,23,74*,5
CCC(=O)N(CCC1(C(C)C)CCOC(C)(C)C1)Cc1ccco1 (stereo unspecified),i,-11,109*,93,2
CC(OC(=O)c1ccccc1C(=O)O)c1ccccc1 (stereo unspecified),i,-4,53*,89,2
O=C(CCNC(=O)c1ccco1)NNC(=O)c1ccc(Br)cc1,+,·,·,96,1
COc1ccc(N(CCC(=O)O)S(=O)(=O)c2ccc(C)c(C)c2)cc1,i,·,-5,98,3
CCc1ccc(N2C(=O)Nc3ccccc3C2(O)C(=O)N2CCN(c3ccccn3)CC2)cc1 (stereo unspecified),i,2,-5,97,38*
COc1ccc(CN(C)C[C@H]2OCCCC[C@H](C)Oc3ccc(NS(=O)(=O)c4ccc(F)cc4)cc3C(=O)N([C@@H](C)CO)C[C@H]2C)cc1,·,3,·,·,·
C#CC[N+](C)(C)CCCCCCCCC,?,·,-3,98,30*
CN1C(=O)c2cc(NC(=O)Cc3cccs3)ccc2OC[C@@H]2O[C@H](CC(=O)NCC3CC3)CC[C@H]21,·,-8,·,·,·
Cc1ccc(S(=O)(=O)N2CC[C@@H]3[C@H]2c2cc(C#Cc4cccnc4)ccc2N(C)[C@H]3CO)cc1,·,-4,·,·,·
C/C(=N\NC(=O)c1c[nH]c2ccccc12)c1ccc(C)o1,i,58*,2,96,0
COc1ccc(NC(=O)Cc2ccccc2)cn1,i,-1,-2,95,1
Cc1c(OC(C)C(=O)NCCCN2CCOCC2)ccc2c1oc(=O)c1ccccc12 (stereo unspecified),i,3,-3,97,2
COc1ccccc1OCC(=O)Nc1ccc(S(=O)(=O)N2CCCC2)cc1,i,-5,76*,94,-2
C[C@@H]1CN([C@@H](C)CO)S(=O)(=O)c2ccc(-c3ccc(F)cc3)cc2O[C@@H]1CN(C)C,·,-2,·,·,·

# Assay outcomes (PubChem)
